Screening results: PubChem BioAssay, National Center for Advancing Translational Sciences (NCATS)
SNCA expr inh – inhibitors of alpha-synuclein (SNCA) gene expression. HEK-293 SNCA-luciferase knock-in, luminescence, 24 h. Potency, µM (series often up to 57.2 µM), for inactives: at the highest dose activity change, negative = inhibition, actives largely listed as inhibitors. actives 0.17% (n = 140,000);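 note: potency is the fitted concentration of half-maximal effect; plate controls were DMSO cells for no effect and cell-free wells for full effect; nearly all actives have a fitted effect of over 45% in size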
SNCA viab count – cell viability loss counter-screen; AID 1671193; Potency, µM (titrated, usually from 57.1 µM), without a hit: top-dose activity change, negative = cytotoxicity, usual class: cytotoxic; actives 0.12% (n = 150,000); HEK-293-SNCA-luc viability, GF-AFC fluorescence, 24 h;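 note: potency is the fitted concentration of half-maximal effect; 0% = DMSO-treated cells and -100% = medium-only wells without cells; nearly all actives have a fitted effect of over 30% in size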
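Cytotoxicity counterscreen: after 24 h compound treatment of genome-edited SNCA-luciferase HEK-293 cells, live-cell protease substrate GF-AFC read by fluorescence after 30 min; activity scaled between DMSO (0%) and medium-only (-100%), curves Hill-fitted.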
KDM5B inhibitor – KDM5B demethylase inhibition; KDM5B demethylase, FDH-coupled NADH fluorescence (FDH is formaldehyde dehydrogenase); Potency, µM (top dose mostly 57.7 µM), hits mostly inhibitors; actives 2.6% (n = 220,000); AID 1347165; note: potency is the fitted concentration of half-maximal effect; 0% is about no effect; nearly all actives have a fitted effect of over 70% in size
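Inhibition is measured as reduced NADH fluorescence generation from FDH coupling to formaldehyde release. Truncated KDM5BΔAP at 200 nM final acts on H3K4me3 peptide (12.5 µM in substrate mix) in pH 7.5 HEPES buffer with Tween-20, 30 min, room temperature.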
IP6K1 inhibitor – IP6K1 kinase inhibition; Q92551; activity change, % (series mostly up to about 58 µM); IP6K1 kinase, ADP-Glo luminescence, 2 h; stronger effect = lower value; actives 0.81% (n = 140,000); AID 1645851; in the data active = activity change below about -25%; note: % is set by controls: 0 for no effect and ±100 for the full control effect
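ADP-Glo luminescence measures ADP made by human IP6K1 during a 2 h RT reaction with ATP/IP6 (mix at 1.3 mM/130 uM); top library doses 57.5 and 19.1 uM final.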
IP6K1 inh cnf – human IP6K1 inhibition, confirmatory; shares compounds with IP6K1 inhibitor; recombinant IP6K1 kinase, ADP-Glo luminescence, 2 h; Potency, µM (doses to about 49 µM), for the others: top-dose activity change, negative = inhibition, most hits filed as inhibitors; actives 13% (n = 1,200); AID 1645852; note: potency is the fitted concentration of half-maximal effect; % is set by controls: 0 for no effect and ±100 for the full control effect; nearly all actives have a fitted effect of over 65% in size
Active calls of the source: *; i = inactive; ? = inconclusive; / = not tested or not shown; ! = not confirmed by another sample; [ ] = another dose, or the depositor's remark. Shown are actives, neighbours in structure and some others; about 2.8% of the full set was active somewhere. Unless noted, calls come from the whole dose curve; as a rule, active = well fitted curve in the direction sought with a large enough effect; inconclusive = small, poorly fitted or top-dose-only effect, or another doubt; inactive = no such curve, though single readings can be large; an effect the other way counts as inactive or inconclusive.

SMILES	SNCA expr inh	SNCA viab count	KDM5B inhibitor	IP6K1 inhibitor	IP6K1 inh cnf
CC1=C(C(=O)OC2CCCC2)C(c2ccc(Cl)cc2)CC(=O)N1 (configuration not stated)	-8%	3%	i	14	/
CCOc1ccc(-c2cnc(NCc3ccc(OC)cc3OC)n2C)cc1	-5%	-6%	?	-25*	-12%
N#Cc1ccc(-c2cnc3[nH]cc(NC(=O)c4cccnc4)c3c2)cc1	/	-17%	/	-28*	?
CCOc1ccccc1C(=O)NCc1nnc2c(-c3nc(C(C)C)no3)cccn12	6%	10%	?	5	/
O=C(O)CCC(=O)N1CCC2(CC1)CC(Cc1ccccc1)=NO2	5%	1%	i	0	/
CCOC(=O)c1ccc(NC(=O)CSc2nccn2-c2cc(C)cc(C)c2)cc1	-11%	0%	i	-27*	?
Cc1ccc(CNC(=O)c2ccc3c(c2)c(C)c(C)n3Cc2ccccc2)o1	44%	4%	?	23	/
O=C1COCC2(CN1Cc1cccc(OC(F)(F)F)c1)CN(c1ccccn1)C2	?	1%[87.6 µM]	?	4	/
O=C(Nc1noc2ccccc12)c1cccc(F)c1	-41%	11%	?	1	/
Cc1oc(-c2ccccc2F)nc1Cn1c(SCc2cccc(Cl)c2)nc2ccncc21	?	-22%	i	7	/
Brc1c(Br)c(Br)c2n[nH]nc2c1Br	2%	12%	/	/	0.73µM*
Cc1ccc(-c2cc(C(F)(F)F)c(C#N)c(SCC(=O)O)n2)cc1	8%	-4%	?	-35*	3%
COc1ccc(-c2nc(-c3c(C)noc3C)cc3[nH]c(C)cc23)cn1	48%[87.6 µM]	-16%[87.6 µM]	35µM*	-31*	?
N#Cc1c(O)c2c(-c3ccc(-c4ccccc4O)cc3)csc2[nH]c1=O	0%	-34%	/	-46*	?
O=C1c2c(O)ccc(O)c2C(=O)c2c(NCCNCCO)ccc(NCCNCCO)c21	1.2µM*!	?	/	-39*	?
CCN1CC2(CCN(C(=O)c3cnc4c(O)cccn4c3=O)CC2)OC1=O	-11%	?	32µM*	-27*	-6%
COc1ccc(-c2cn3c(n2)sc2cc(C(=O)NCCCN4CCCCC4)ccc23)cc1	-5%	?	?	-9	/
NC(=O)c1cc(S(=O)(=O)NCc2cccc(Br)c2)cs1	-22%	-2%	i	-30*	-15%
Cc1ccc(NCc2cccn2-c2nnc(N3CCC(C(=O)NCCc4ccc(Cl)cc4)CC3)s2)cc1	?	-8%	i	-25*	37%
O=C(Nc1ccccc1)c1nc2c(o1)CCN(Cc1ccc(O)cc1)CC2	-22%[87.6 µM]	-2%[87.6 µM]	i	17	/
CCc1nn(CC(=O)N2CCN(c3cccc(C)c3C)CC2)c(=O)c2cc3sccc3n12	-6%	14%	i	-29*	-15%
COc1ccccc1N1CCN(C(=O)CCc2ccccc2C)CC1=O	13%	1%	i	-34*	-16%
CCC1CCCCN1C(=O)c1ccccc1Br (configuration not stated)	/	/	i	/	/
O=C(c1ccc(N2CCCC(CO)C2)nc1)N1CCC(N2CCOCC2)CC1 (configuration not stated)	-1%	7%	?	-35*	13%
CC(C)[C@H](CO)Nc1nc(Nc2ccc(C(=O)O)c(Cl)c2)c2ncn(C(C)C)c2n1	?	25%[23.9 µM]	/	-14	-6%[18.9 µM]
SMILES	SNCA expr inh	SNCA viab count	KDM5B inhibitor	IP6K1 inhibitor	IP6K1 inh cnf
Cc1cc(C)nc(Nc2nc3ccccc3c(=O)[nH]2)n1	/	/	i	/	/
CCCCc1nn(CC(=O)NCC2Cc3ccccc3CN2C)c(=O)n1CC (configuration not stated)	-8%	-5%	?	-30*	-7%
Cc1cccc(NC(=O)CN2C(=O)c3ccccc3Sc3ncccc32)c1C	9%	3%	i	12	/
CNC(=O)N1CCC(C2CCN(C(=O)NCCCOC)C2)CC1 (configuration not stated)	7%	6%	i	11	/
CSc1ccccc1C(=O)NC(C)c1ccc(Br)cc1 (configuration not stated)	/	/	i	/	/
COc1ccc(-c2ccc(C(=O)NC3CC(c4cc(=O)[nH]c(N)n4)C3)o2)cc1 (configuration not stated)	102%	-4%	i	-30*	?
O=C(CN1C(=O)NC(c2ccc(Cl)cc2)C2=C1COC2=O)Nc1ccccc1 (configuration not stated)	?	-8%	i	2	/
O=Cc1ccc(O)c(O)c1O	2%[25.6 µM]	10%[23.9 µM]	/	-33*	?
COc1ccccc1-c1nnc2n1C(C(=O)NCCc1ccc(Cl)cc1)CC2 (configuration not stated)	32%	10%	i	10	/
O=C(NC1CC1)c1ccc2nccn2c1	19%[87.6 µM]	4%[87.6 µM]	/	7	/
O=c1cc(-c2ccc(O)cc2)oc2cc(O)cc(O)c12	-11%	-16%	/	/	1.5µM*
Cc1ccc(Cl)cc1NC(=O)c1oc2c(c1C)-c1[nH]ncc1CC2	67%	2%	?	-40*	?
CC(C)c1noc(CC2CCN(C(=O)Cc3ccc(F)cc3)CC2)n1	18%	-15%	i	-26*	-18%
COc1cc(F)ccc1-c1cc(C(=O)NCc2c(C)cc(C)[nH]c2=O)c2c(c1)ncn2C	?	-16%[87.6 µM]	?	-1	/
C[S+](=O)([O-])NCc1nnc2n1C(C(=O)NCc1ccccc1F)CC2 (configuration not stated)	1%	12%	/	-28*	-2%
COc1cccc(C(=O)N2CCC(c3nc(C4CCOC4)no3)CC2)c1 (configuration not stated)	3%	7%	?	-37*	-13%
O=C(c1ccc(Cl)s1)N1CCN(c2ncccn2)CC1	/	/	i	/	/
Clc1ccc(-c2cc3c(cn2)CN(Cc2ccncc2)CCN3)cc1	-20%[87.6 µM]	-2%[87.6 µM]	32µM*	-27*	-1%
COc1ccc(-c2nc(CSCC(=O)NCCc3ccc(OC)c(OC)c3)c(C)o2)cc1	-8%	-26%	i	28	/
Cc1ccc(C)c(N2CCN(c3ccc(NC(=O)c4cccs4)cc3C(=O)O)CC2)c1	20%	1%	?	-33*	?
Cc1ccc(C(=O)NC(CN(C)C)c2ccccc2)cc1F (configuration not stated)	/	/	i	/	/
Cn1cccc1CN1CCC2(CC1)CC(=O)c1ccc(Cl)cc1O2	48%[87.6 µM]	-18%[87.6 µM]	i	-1	/
CN(c1cc(=O)c2ccnc(Nc3ccc(F)c(Cl)c3)c2o1)C1CCOCC1	0%[87.6 µM]	-7%[87.6 µM]	28µM*	-25*	20%
